Laboratory results taken from PubChem BioAssay (NCI).
This is part of a sample that, as a whole, favours compounds with a hit. Of some 83,000 tested, about 20% had one in any assay.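 Assay: single dose, 48 h. Readout: percent growth (0 = no net growth; negative = cell death). Active: <10.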 Values without a mark were called inactive. Active and inactive are the calls of the source.

Legend:
Assay in all cases: NCI-60 one-dose screen, 48 h (100 = growth as untreated, 0 = no growth, -100 = all killed)
Conditions in all cases: 10 µM unless noted
[1] = tested on: DU-145 prostate
[2] = tested on: K-562 leukemia
[3] = tested on: MALME-3M melanoma
[4] = tested on: MDA-MB-231 breast
[5] = tested on: RXF 393 renal
[6] = tested on: SF-268 CNS
[7] = tested on: SF-295 CNS
[8] = tested on: SF-539 CNS
[9] = tested on: UACC-257 melanoma
[10] = tested on: M14 melanoma
[11] = tested on: HCT-15 colon
[12] = tested on: HT29 colon
[13] = tested on: SNB-75 CNS
[14] = tested on: SNB-19 CNS
[15] = tested on: U251 CNS
[16] = tested on: PC-3 prostate
[17] = tested on: SK-MEL-5 melanoma
[18] = tested on: UACC-62 melanoma
[19] = tested on: LOX IMVI melanoma
[20] = tested on: SK-MEL-28 melanoma

SMILES | growth [1] | growth [2] | growth [3] | growth [4] | growth [5] | growth [6] | growth [7] | growth [8] | growth [9] | growth [10] | growth [11] | growth [12] | growth [13] | growth [14] | growth [15] | growth [16] | growth [17] | growth [18] | growth [19] | growth [20]
CC(C)n1cc(C2=C(c3cccc4ccccc34)C(=O)NC2=O)c2cc(Br)ccc21 | 71% | 34.8% | 122% | 91.2% | 24.4% | 67.5% | 63.9% | 60.9% | 111% | 76.1% | 43.1% | 43.1% | 38.6% | 82.6% | 60.4% | 57.8% | -0.736% (active) | 60% | 1.07% (active) | 90.7%
O=C(Nc1cccc(Cl)c1)Oc1c(Cl)c(Cl)c(Cl)c(Cl)c1Cl | 95.6% | 98.6% | 101% | 94.3% | 117% | 95.9% | 90% | 95.3% | 110% | 97.3% | 100% | 96.3% | 76.2% | 99.1% | 102% | 86.9% | 90.6% | 90% | 95.9% | 109%
Cc1c(CC(=O)Nc2ccccc2)nnn1-c1ccccc1 | 115% | 101% | 106% | 118% | 120% | 104% | 109% | 100% | 104% | 108% | 101% | 111% | 104% | 102% | 102% | 104% | 101% | 97.7% | 97.7% | 112%
CCCCC/C=C/CCC(=O)N[C@H]1[C@H](Oc2c3cc4cc2Oc2ccc(cc2Cl)[C@@H](O[C@@H]2O[C@H](CO)[C@@H](O)[C@H](O)[C@H]2NC(C)=O)[C@@H]2NC(=O)[C@H](NC(=O)[C@@H]4NC(=O)[C@H]4NC(=O)[C@@H](Cc5ccc(c(Cl)c5)O3)NC(=O)[C@@H](N)c3ccc(O)c(c3)Oc3cc(O)cc4c3)c3ccc(O)c(c3)-c3c(O[C@H]4O[C@H](CO)[C@@H](O)[C@H](O)[C@@H]4O)cc(O)cc3[C@H](C(=O)O)NC2=O)O[C@H](CO)[C@H](O)[C@@H]1O | 112% | 98.6% | 108% | 100% | 112% | 98.5% | 94.8% | 110% | 89.4% | 109% | 111% | 103% | 109% | 87.3% | 95.7% | 89.9% | 108% | 96.4% | 91.5% | 119%
COc1ccc(C2CC(=O)Oc3c(OC)c4c(c(OC)c32)OCO4)cc1 (stereo not given) | 112% | 61.1% | 94.5% | 100% | 99.6% | 99.3% | 102% | 98.6% | 101% | 98.8% | 87.6% | 99.4% | 98.6% | 107% | 99.6% | 106% | 105% | 91.1% | 90.3% | 95.6%
Cc1ccc(Nc2oc(-c3ccccc3)nc2[P+](c2ccccc2)(c2ccccc2)c2ccccc2)cc1 | -19.4% (active) | 0.645% (active) | -61.6% (active) | -83.5% (active) | -69.1% (active) | 10.6% | -85.5% (active) | -60.7% (active) | -42.5% (active) | -76.2% (active) | -34.4% (active) | -28.1% (active) | -2.21% (active) | 0.303% (active) | -58% (active) | -21.1% (active) | -99.7% (active) | -35.4% (active) | -100% (active) | 1.52% (active)
COc1ccc(-c2cc(-c3ccc(Cl)cc3)c(C#N)c(=O)n2CCCCC(=O)NO)cc1 | 78.2% | 61.8% | 73.3% | 52.1% | 37.3% | 85.2% | 90.2% | 82.5% | 80% | 72.6% | 20.9% | 83.9% | 76.7% | 78% | 69.7% | 70.6% | 39.1% | 87.1% | -14.3% (active) | 79.3%
O=C(Nc1ccccc1C(F)(F)F)C1=NCCCCN1 | 106% | 94.4% | 103% | 102% | 97% | 96.8% | 93.6% | 96.1% | 99% | 98.3% | 97.8% | 98.7% | 88% | 97.7% | 103% | 96.5% | 100% | 93.3% | 96.2% | 106%
Cc1ccc(NC(=O)c2ccc(Nc3ncnc4c3cnn4-c3cccc(F)c3)cc2)cc1 | 104% | 96.3% | 101% | 95.2% | 92.5% | 97.2% | 103% | 101% | 98% | 99% | 100% | 98.8% | 93.5% | 94.2% | 102% | 100% | 99.8% | 90.7% | 92.8% | 106%
CCOc1cc(\C=N/N=C(N)/C(N)=N\N=C/c2ccc(O)c(OCC)c2)ccc1O | 111% | 83% | 123% | 94.7% | 95.9% | 98.1% | 106% | 112% | 108% | 113% | 101% | -46.5% (active) | 116% | 109% | 95.8% | 82.4% | 94.2% | 95.3% | 103% | 103%
CCOC(=O)CC1CSC(N/N=C/c2ccc(O)cc2)=N1 (stereo not given) | 106% | 99.4% | 97% | 113% | 111% | 96.2% | 99.1% | 95.3% | 108% | 92% | 100% | 106% | 93.4% | 106% | 98.9% | 89.5% | 102% | 102% | 99% | 107%
CC(=O)Oc1ccccc1C(=O)N(Cc1ccc2c(Cl)cc(Cl)c(O)c2n1)c1ccccc1 | 50.1% | 22.5% | 69.3% | 68.8% | 60.7% | 39.8% | 33.2% | 59% | 78.6% | 51% | 23.8% | 89.4% | 51.2% | 42% | 27.6% | 34% | 41.5% | 29.3% | 38.5% | 58.3%
Cc1cc([N+](=O)[O-])ccc1NC(=O)c1ccc2c(c1)nc(-c1ccccc1)n2C1CCCCC1 | 105% | 49.9% | 80.4% | 84.4% | 96.5% | 77.1% | 80.5% | 92.2% | 92.4% | 74.9% | 51.9% | 44.5% | 80.9% | 119% | 91.4% | 77.4% | 62.3% | 95% | 64% | 117%
